As a reminder, the AC50 is the concentration at which the activity in the assay is half-maximal.

This passage reports outcome and AC50 results from PubChem BioAssay (EPA / NIEHS).

Results filed as inconclusive are left out. More than one record can exist for a structure, and the calls need not agree. Active and inactive are the calls of the source. The calls were made as follows: active = hit-call score of the fitted dose curve at least 0.9, where 1 is the maximum; inconclusive = response in the unintended direction; inactive = score below 0.9.

Cellular tumor antigen p53 (Homo sapiens), sequence (P04637 whole entry, looked up): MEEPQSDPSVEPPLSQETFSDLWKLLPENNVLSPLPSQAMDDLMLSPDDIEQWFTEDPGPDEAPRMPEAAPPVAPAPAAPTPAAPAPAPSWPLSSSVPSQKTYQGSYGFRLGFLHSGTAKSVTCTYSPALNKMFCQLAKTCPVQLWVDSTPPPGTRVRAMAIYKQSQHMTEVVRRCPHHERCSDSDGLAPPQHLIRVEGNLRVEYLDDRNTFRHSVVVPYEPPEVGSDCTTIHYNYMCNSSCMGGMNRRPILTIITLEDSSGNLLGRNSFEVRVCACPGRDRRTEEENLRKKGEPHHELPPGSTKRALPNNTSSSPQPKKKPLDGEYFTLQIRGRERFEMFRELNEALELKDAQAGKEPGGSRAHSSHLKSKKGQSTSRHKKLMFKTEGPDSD

System in one test: not listed separately
Description: TOX21_p53_BLA_p4_viability: Viability Assessment in the Tox21 HCT-116 p53 Agonism Beta-lactamase Assay, Phase 4 (AID 2283597).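 Also: hits lower the luminescence signal meaning cytotoxicity.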 In outline: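 Cytotoxicity was inferred from loss of CellTiter-Glo luminescence. HCT116 cells had been dosed with compounds after 5 h plating, incubated 16 h at 37C and 5% CO2, and exposed to the CCF4-AM substrate for 2 h.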
For `CCCCN1C=CN(C)C1`, the compound was called inactive.

Regarding `O=C(O)CNCC(=O)O`, the outcome was inactive.

In the case of `C[N+](C)(C)CC[N+]1(C)Cc2c(Cl)c(Cl)c(Cl)c(Cl)c2C1`, the compound was called inactive.

For `O=C(Nc1ccc(O)cc1)c1ccccc1O`, the result was inactive.

With `ClC/C=C/CCl`, the compound was classed as inactive.

Consider `CC[C@@]1(O)C[C@@H]2CN(CCc3c([nH]c4ccccc34)[C@@](C(=O)OC)(c3cc4c(cc3OC)N(C)[C@H]3[C@@](O)(C(=O)OC)[C@H](OC(C)=O)[C@]5(CC)C=CCN6CC[C@]43[C@@H]65)C2)C1`, for which the compound was called inactive.

As to `SCCCCCCCCS`, the call was inactive.

Consider `Cc1nc2n(c(=O)c1CCN1CCC(c3noc4cc(F)ccc34)CC1)CCC[C@H]2O`, for which the compound was called inactive.

For `O.O=C([O-])CC([S-])C(=O)[O-].[Au+].[Na+].[Na+]` (stereo unspecified), the outcome was inactive.

Consider `Cc1cc(C(=O)O)ccc1[N+](=O)[O-]`, for which the result was inactive.

Turning to `CN1CCCN=C1/C=C/c1cccs1`, the call was inactive.

Regarding `CCOC(=O)[C@H](CCc1ccccc1)N[C@@H](C)C(=O)N1C(=O)N(C)C[C@H]1C(=O)O`, the compound was classed as inactive.

Consider `C1COC1`, for which the compound was called inactive.

As to `O=C(O)c1c(Cl)cccc1Cl`, the result was inactive.

`CC(C)Cc1nccs1`: the compound was called inactive.

`BrCCCCCBr`: the result was inactive.

Regarding `Nc1ncnc2c1ncn2[C@H]1CC[C@@H](CO)O1`, the call was inactive.

With `CC(=C(CCOC(=O)C(C)C)SSC(CCOC(=O)C(C)C)=C(C)N(C=O)Cc1cnc(C)nc1N)N(C=O)Cc1cnc(C)nc1N`, the outcome was inactive.

For the compound `Cc1ncc(CO)c(C=O)c1O`, the result was inactive.

For the compound `O=[N+]([O-])c1ccccc1CCO`, the outcome was inactive.

In the case of `CCC(C)SSC(C)CC` (stereo unspecified), the compound was classed as inactive.

`CCCC(=O)OC(=O)CCC`: the outcome was inactive.

As for `CN(C)CC/C=C1/c2ccccc2COc2ccc(CC(=O)O)cc21`, the compound was classed as inactive.

With `CS(=O)(=O)OCCCNCCCOS(C)(=O)=O`, the result was inactive.

As to `O=C1c2ccccc2-c2ccccc21`, the call was inactive.

The target of the next test is Cellular tumor antigen p53 (Homo sapiens) (UniProt P04637). As to the kind of experiment: TOX21_p53_BLA_p5_ratio: Tox21 HCT-116 p53 Agonism Beta-lactamase Assay, Ratio, Phase 5 (AID 2283599). A digest of the protocol:
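HCT-116 p53-bla cells (4000/well) plated 5 h, dosed with compound (217-fold DMSO dilution) for 16 h at 37 C; CCF4-AM substrate 2 h at room temperature. Activity is the 460/530 nm emission ratio (405 nm excitation), fitted in gain-of-signal direction versus DMSO.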
For the compound `CCCCN1C=CN(C)C1`, the outcome was inactive.

As for `O=C(O)CNCC(=O)O`, the result was inactive.

As to `C[N+](C)(C)CC[N+]1(C)Cc2c(Cl)c(Cl)c(Cl)c(Cl)c2C1`, the result was inactive.

On to `ClC/C=C/CCl`, for which the result was inactive.

For the compound `CC[C@@]1(O)C[C@@H]2CN(CCc3c([nH]c4ccccc34)[C@@](C(=O)OC)(c3cc4c(cc3OC)N(C)[C@H]3[C@@](O)(C(=O)OC)[C@H](OC(C)=O)[C@]5(CC)C=CCN6CC[C@]43[C@@H]65)C2)C1`, the result was inactive and the AC50 was 17.3 nM (active).

With `Nc1cc(Cl)c(NC2=NCCN2)c(Cl)c1`, the outcome was inactive.

With `SCCCCCCCCS`, the result was inactive.

In the case of `Cc1nc2n(c(=O)c1CCN1CCC(c3noc4cc(F)ccc34)CC1)CCC[C@H]2O`, the outcome was inactive.

Regarding `O.O=C([O-])CC([S-])C(=O)[O-].[Au+].[Na+].[Na+]` (stereo unspecified), the outcome was inactive.

For `Cc1cc(C(=O)O)ccc1[N+](=O)[O-]`, the result was inactive.

Take `CCOC(=O)[C@H](CCc1ccccc1)N[C@@H](C)C(=O)N1C(=O)N(C)C[C@H]1C(=O)O`: the outcome was inactive.

With `C1COC1`, the outcome was inactive.

Regarding `O=C(O)c1c(Cl)cccc1Cl`, the result was inactive.

As for `CC(C)Cc1nccs1`, the result was inactive.

On to `BrCCCCCBr`, for which the result was inactive.

In the case of `Nc1ncnc2c1ncn2[C@H]1CC[C@@H](CO)O1`, the outcome was inactive.

For `C[N+]1(CCCCC[N+]2(C)CCCC2)CCCC1`, the outcome was inactive.

For `CC(=C(CCOC(=O)C(C)C)SSC(CCOC(=O)C(C)C)=C(C)N(C=O)Cc1cnc(C)nc1N)N(C=O)Cc1cnc(C)nc1N`, the result was inactive.

As to `Cc1ncc(CO)c(C=O)c1O`, the result was inactive.

Take `O=[N+]([O-])c1ccccc1CCO`: the result was inactive.

With `CCC(C)SSC(C)CC` (stereo unspecified), the result was inactive.

For the compound `CCCC(=O)OC(=O)CCC`, the result was inactive.

For `CN(C)CC/C=C1/c2ccccc2COc2ccc(CC(=O)O)cc21`, the result was inactive.

As for `CS(=O)(=O)OCCCNCCCOS(C)(=O)=O`, the result was inactive.

On to `O=C1c2ccccc2-c2ccccc21`, for which the outcome was inactive.
